Eleven compounds from PubChem BioAssay (EPA / NIEHS) can be followed below.

Records with an inconclusive call do not appear. The source made the active and inactive calls. Rule for the calls, unless noted: active = hit-call score of the fitted dose curve at least 0.9, where 1 is the maximum; inactive = score below 0.9.

The nature of assay [1]: CCTE_Mundy_HCI_iCellGluta_NOG_NeuriteLength: CCTE's Neurite Outgrowth Assay in iCellGluta cells for Neurite Length, Mundy Lab (AID 2284318; active = hit-call score of the fitted dose curve at least 0.9, where 1 is the maximum). The essentials:
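Automated high-content imaging of betaIII-tubulin (Alexa Fluor-488) and Hoechst-stained cells gave neurite length, normalized to the DMSO baseline.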

The subject of a further assay is TTR (gene 7276). Kind of assay: CCTE_GLTED_hTTR_0.5uM: CCTE's human Transthyretin (hTTR) Inhibition Assay, with 0.5uM TTR, Great Lakes Toxicology and Ecology Division (GLTED) Lab (AID 2284320). A digest of the protocol: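 Cell-free displacement assay in which human TTR at 0.5 uM was incubated with test chemical for 2 h. Displacement of the ANSA probe was read by fluorescence at 380 nm excitation/475 nm emission. Loss of signal was fitted in the positive direction versus DMSO.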

Assay [2] is described as follows: CCTE_Mundy_HCI_iCellGluta_NOG_NeuronCount: CCTE's Neurite Outgrowth Assay in iCellGluta cells for Neuron Count, Mundy Lab (AID 2284340; active = hit-call score of the fitted dose curve at least 0.9, where 1 is the maximum;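 note: cells fixed about 48 h after compound addition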). A digest of the protocol:
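Neuron count read by automated high-content imaging of Hoechst 33342 and betaIII-tubulin/Alexa Fluor-488 labelling in human iPSC glutamatergic neurons. Activity fitted relative to DMSO.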

Assay [3] is described as follows: CCTE_Mundy_HCI_iCellGluta_NOG_NeuriteCount: CCTE's Neurite Outgrowth Assay in iCellGluta cells for Neurite Count, Mundy Lab (AID 2284342; active = hit-call score of the fitted dose curve at least 0.9, where 1 is the maximum;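 note: chemical exposure about 48 hours starting 2 hours after plating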).
A further assay relates to SERPINA7 (gene 6906). Kind of assay: CCTE_GLTED_hTBG: CCTE's human Thyroxine-binding Globulin (TBG) Inhibition Assay, Great Lakes Toxicology and Ecology Division (GLTED) Lab (AID 2284343; active = hit-call score of the fitted dose curve at least 0.9, where 1 is the maximum;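 note: active chemicals lower fluorescence versus DMSO baseline by displacing probe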). The essentials: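 Measures how far test chemicals displace ANSA bound to purified human TBG. The read-out is fluorescence at 380 nm excitation and 475 nm emission, taken after 2 h of incubation.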

Assay [4] can be described thus: Tanguay_ZF_120hpf_DP24: Oregon State University Tanguay Lab 24 Hour Post-fertilization zebrafish Assay for Delayed Development (AID 2284390). A digest of the protocol:
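Dechorionated 5D wild-type zebrafish embryos exposed statically from 6 hpf, one per well, 0.64% DMSO final, 28 C, sealed and dark. Developmental progression scored at 24 hpf by brightfield as binary present/absent; dead embryos excluded.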

A short description of assay [5]: Tanguay_ZF_120hpf_CRAN: Oregon State University Tanguay Lab 120 Hour Post-fertilization zebrafish Assay for Craniofacial Malformation (AID 2284397). The essentials: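 Dechorionated Tropical 5D wild-type zebrafish embryos, one per well, were statically exposed from 6 to 120 hpf at 28C in 0.64% DMSO, with 5uM trimethyltin chloride as positive control. Craniofacial malformation was scored present/absent by brightfield microscopy, relative to DMSO.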

A short description of assay [6]: Tanguay_ZF_120hpf_AXIS: Oregon State University Tanguay Lab 120 Hour Post-fertilization zebrafish Assay for Axial Malformation (AID 2284398). The essentials: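 Dechorionated 5D wild-type zebrafish embryos exposed statically, one per well, from 6 to 120 hpf at 28C, 0.64% DMSO. Axial malformation scored as present/absent by brightfield microscopy at 120 hpf; dead embryos not scored.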

Assay [7] can be described thus: Tanguay_ZF_120hpf_MO24: Oregon State University Tanguay Lab 24 Hour Post-fertilization zebrafish Assay for Mortality (AID 2284389). The essentials: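 Dechorionated wild-type zebrafish embryos, 1 per well, statically exposed from 6 hpf at 28C, 0.64% DMSO final. Mortality scored as binary present/absent at 24 hpf by brightfield microscopy, relative to DMSO.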
In another assay the test system is IYD (gene 389434). Kind of assay: CCTE_GLTED_hIYD: CCTE's human Iodotyrosine Deiodinase (xIYD) Inhibition Assay, Great Lakes Toxicology and Ecology Division (GLTED) Lab (AID 2284317; active = hit-call score of the fitted dose curve at least 0.9, where 1 is the maximum;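 note: cell-free human IYD enzyme made in baculovirus insect cells; iodide freed from monoiodotyrosine measured by cerium arsenite color change at 420 nm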). The essentials: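 First, recombinant human IYD (baculovirus-insect cells), MIT and chemical incubated 3 h. Next, iodide isolated on Dowex. Finally, Sandell-Kolthoff rate read at 420 nm, with platewise normalization to MNT and solvent controls.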

A short description of assay [8]: CCTE_Deisenroth_5AR_NBTE_donor: CCTE's 5alpha-reductase NanoBRET Target Engagement Assay […], Deisenroth Lab (AID 2284319). The note with it: actives raise or lower the signal. The essentials:
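Donor NanoLuc luminescence at 460-20 nm is the read-out, serving artifact detection. Transiently expressed SRD5A2-NanoLuc in HEK293T; 5 h total chemical exposure, testosterone tracer added for the final 2 h; fitting bidirectional relative to DMSO baseline.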

Assay [9] is described as follows: CCTE_Deisenroth_5AR_NBTE_acceptor: CCTE's 5alpha-reductase NanoBRET Target Engagement Assay - Autofluorescence Screen, Deisenroth Lab (AID 2284321).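 Note: compound fluorescence in the acceptor channel under 460 nm excitation flags autofluorescence artifacts.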 The note with it: actives raise or lower the signal. The essentials:
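Using three independent plate-reader runs, nominal 100 uM chemicals were checked for intrinsic fluorescence (ex 460 nm). DMSO defined the baseline for bidirectional fitting.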

Another assay has as its system SRD5A2 (gene 6716). Kind of assay: CCTE_Deisenroth_5AR_NBTE_ratio: CCTE's 5alpha-reductase NanoBRET Target Engagement Assay - Ratio, Deisenroth Lab (AID 2284322). Conditions: actives raise or lower the signal. The essentials: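 Reverse-transfect HEK293T with pNLF1-C-SRD5A2, express 20 h. Pre-incubate cells with chemical 3 h (8-point series, 10 nM - 29.9 uM, duplicate). Add testosterone tracer, 2 h more. Add substrate/inhibitor, read donor and acceptor emission.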
A general note: BRET reads energy transfer from a luciferase to a nearby fluorophore.

For `C=CC(=O)OCC(F)(F)C(F)(F)C(F)(F)C(F)(F)COC(=O)C=C`, the compound was called inactive in assay [1], in assay [2], in assay [3], in [5] and in assay [6]. The AC50 (commonly the concentration at which the activity in the assay is half-maximal) with TTR (gene 7276) is 0.886 µM (active); in the assay on SERPINA7 (gene 6906), 18.2 µM (active); in assay [4], 28.1 µM (active).

For the compound `OCC(F)(F)C(F)(F)C(F)(F)F`, the compound was classed as inactive in assay [1], in assay [2], in assay [3], in [4], in [5] and in assay [6].

In the case of `O=C(O)C(F)(F)C(F)(F)C(F)(F)F`, the outcome in assay [1], in [2], in assay [3], in assay [7], in assay [4] and in assay [5] was inactive. The call in [6] was inactive. Also, the AC50 in the assay on TTR (gene 7276) is 31.9 µM (active).

As for `O=C(CC(=O)C(F)(F)C(F)(F)F)C(F)(F)F`, the outcome in [1], in assay [2], in [3], in [4], in assay [5] and in [6] was inactive. The concentration at half-maximal activity (AC50) with TTR (gene 7276) is 3 µM (active).

`O=C(Cl)C(F)(F)C(F)(F)C(F)(F)C(F)(F)C(F)(F)C(F)(F)C(F)(F)C(F)(F)F`: the AC50 in the assay with IYD (gene 389434) was 139 µM (active); in the assay on TTR (gene 7276), 0.491 µM (active); in the assay with SERPINA7 (gene 6906), 14.9 µM (active).

As to `O=C(OCCOCCOCCOC(=O)c1ccccc1)c1ccccc1`, the compound was called inactive (in assay [8]; in assay [9]; with SRD5A2 (gene 6716)).

Turning to `OCC(F)(F)C(F)(F)C(F)(F)C(F)F`, the compound was called inactive in assay [1], in assay [2], in assay [3], in assay [4], in [5] and in assay [6].

As for `FC(F)(F)C(F)(F)C(F)(F)C(F)(F)C(F)(F)CCI`, the concentration at half-maximal activity (AC50) in the assay with TTR (gene 7276) is 18.6 µM (active); with SERPINA7 (gene 6906), 27 µM (active). Also, the call in assay [4], in [5] and in [6] was inactive.

Take `O=C(O)C(F)(F)C(F)(F)C(F)(F)C(F)(F)C(F)(F)C(F)(F)C(F)(F)C(F)(F)C(F)(F)C(F)F`: the concentration at half-maximal activity (AC50) in the assay with IYD (gene 389434) was 73.5 µM (active); in the assay on TTR (gene 7276), 1.03 µM (active). Moreover, the compound was called inactive in assay [4], in assay [5] and in [6].

Regarding `FC(F)(F)C(F)(F)C(F)(F)C(F)(F)C(F)(F)C(F)(F)C(F)(F)C(F)(F)F`, the compound was called inactive in assay [1], in assay [2], in [3], in assay [4], in [5] and in [6].

With `CC(Cc1ccc(O)c(O)c1)C(C)Cc1ccc(O)c(O)c1` (configuration not stated), the compound was called inactive in the assay on IYD (gene 389434). Moreover, the AC50 in assay [8] is 64.7 µM (active); in [9], 50 µM (active); in the assay on SRD5A2 (gene 6716) it was 93.7 µM (active); in the assay on SERPINA7 (gene 6906), 7.96 µM (active).
